Measured values: PubChem BioAssay AID1159580 (chemical genetic matrix, 2015)
Values joined by “and” are separate entries in the source; they are usually repeats but may differ in a detail not shown here. Identical values can stand only once. Hit rate of the full screen: of about 5,500 compounds, about 2,000 (36%) were called active. Another 18% or so got no clear call; they are omitted. Some of the results follow. Values without a mark were called inactive. Rule as the data show it: active = normalized growth mostly below about 0.91 (no sharp cut-off); inconclusive = no clear call, values can overlap the other calls; inactive = mostly above about 0.92.

Assay: chemical genetic growth profiling, strain panel (AID 1159580);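 also: tested at 20 µM; growth read once vehicle control cultures reached saturation at 30 °C; 1 = growth at the plate median or of vehicle wells; lower values mean less growth of the strain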
Settings: S. cerevisiae deletion strains, growth OD

`COc1ccc2cc([C@H](C)C(=O)O)ccc2c1` showed a normalized growth (locus YAL013W, strain DEP1, active compounds read low) of 1, a normalized growth (locus YAL021C, strain ccr4, active compounds read low) of 0.943 and a normalized growth (locus YAL026C, strain drs2, active compounds read low) of 0.961. The normalized growth (locus YAL030W, strain snc1, active compounds read low) was 0.981, the normalized growth (locus YAL040C, strain CLN3, active compounds read low) was 1.07 and the normalized growth (locus YBL061C, strain skt5, active compounds read low) was 0.984. It also gave a normalized growth (locus YBR009C, strain hhf1, active compounds read low) of 0.98, a normalized growth (locus YBR021W, strain FUR4, active compounds read low) of 0.958 and a normalized growth (locus YBR023C, strain chs3, active compounds read low) of 0.987. It also gave a normalized growth (locus YBR171W, strain sec66, active compounds read low) of 0.963, a normalized growth (locus YBR229C, strain ROT2, active compounds read low) of 1 and a normalized growth (locus YBR231C, strain swc5, active compounds read low) of 0.996. It also gave a normalized growth (locus YBR279W, strain paf1, active compounds read low) of 0.967, a normalized growth (locus YCL011C, strain gbp2, active compounds read low) of 0.98 and a normalized growth (locus YCL016C, strain dcc1, active compounds read low) of 0.993. It also gave a normalized growth (locus YCL029C, strain bik1, active compounds read low) of 0.999, a normalized growth (locus YCL061C, strain MRC1 (second series), active compounds read low) of 0.994 and a normalized growth (locus YCL061C, strain MRC1, active compounds read low) of 0.974. It also gave a normalized growth (locus YCL069W, strain vba3, active compounds read low) of 0.968, a normalized growth (locus YCR088W, strain abp1, active compounds read low) of 0.972 and a normalized growth (locus YDL005C, strain med2, active compounds read low) of 0.96. For the same compound, the normalized growth (locus YDL035C, strain GPR1, active compounds read low) was 0.984, the normalized growth (locus YDL040C, strain nat1, active compounds read low) was 0.973 and the normalized growth (locus YDL074C, strain BRE1, active compounds read low) was 0.989. The normalized growth (locus YDL101C, strain DUN1, active compounds read low) was 1.02, the normalized growth (locus YDL134C, strain PPH21, active compounds read low) was 1 and the normalized growth (locus YDL185W, strain tfp1, active compounds read low) was 0.957. It also gave a normalized growth (locus YDL192W, strain arf1, active compounds read low) of 0.985, a normalized growth (locus YDR001C, strain nth1, active compounds read low) of 0.98 and a normalized growth (locus YDR069C, strain doa4, active compounds read low) of 0.963. For the same compound, the normalized growth (locus YDR101C, strain arx1, active compounds read low) was 1.01, the normalized growth (locus YDR137W, strain rgp1, active compounds read low) was 0.932 and the normalized growth (locus YDR150W, strain NUM1, active compounds read low) was 1.01. It also gave a normalized growth (locus YDR159W, strain sac3, active compounds read low) of 0.926, a normalized growth (locus YDR162C, strain NBP2, active compounds read low) of 0.99 and a normalized growth (locus YDR195W, strain ref2) of 0.932. The normalized growth (locus YDR297W, strain sur2, active compounds read low) was 0.978, the normalized growth (locus YDR318W, strain mcm21, active compounds read low) was 0.996 and the normalized growth (locus YDR334W, strain swr1, active compounds read low) was 0.961. For the same compound, the normalized growth (locus YDR335W, strain msn5, active compounds read low) was 0.988, the normalized growth (locus YDR363W, strain ESC2, active compounds read low) was 0.979 and the normalized growth (locus YDR388W, active compounds read low) was 0.998. It also gave a normalized growth (locus YDR392W, strain spt3, active compounds read low) of 0.842, a normalized growth (locus YDR502C, strain sam2, active compounds read low) of 0.964 and a normalized growth (locus YEL003W, strain gim4, active compounds read low) of 0.951. For the same compound, the normalized growth (locus YEL037C, strain rad23, active compounds read low) was 0.958, the normalized growth (locus YEL061C, strain CIN8 (second series), active compounds read low) was 0.964 and the normalized growth (locus YEL061C, strain CIN8, active compounds read low) was 1. It also gave a normalized growth (locus YER002W, strain NOP16, active compounds read low) of 0.969, a normalized growth (locus YER015W, strain faa2, active compounds read low) of 0.978 and a normalized growth (locus YER016W, strain bim1, active compounds read low) of 0.976. The normalized growth (locus YER110C, active compounds read low) was 0.992, the normalized growth (locus YER111C, strain swi4, active compounds read low) was 0.966 and the normalized growth (locus YER155C, strain BEM2 (second series), active compounds read low) was 0.964. It also gave a normalized growth (locus YER155C, strain BEM2, active compounds read low) of 0.975, a normalized growth (locus YER167W, strain BCK2, active compounds read low) of 0.986 and a normalized growth (locus YFR010W, strain ubp6, active compounds read low) of 0.959. The normalized growth (locus YGL078C, strain dbp3, active compounds read low) was 0.957, the normalized growth (locus YGL086W, strain mad1, active compounds read low) was 0.98 and the normalized growth (locus YGL167C, strain pmr1, active compounds read low) was 0.977. The normalized growth (locus YGL173C, strain kem1, active compounds read low) was 0.97, the normalized growth (locus YGL227W, strain vid30, active compounds read low) was 0.98 and the normalized growth (locus YGL240W, strain doc1, active compounds read low) was 0.962. For the same compound, the normalized growth (locus YGL248W, strain PDE1, active compounds read low) was 1, the normalized growth (locus YGL253W, strain hxk2, active compounds read low) was 0.985 and the normalized growth (locus YGR078C, strain PAC10, active compounds read low) was 1. It also gave a normalized growth (locus YGR135W, strain pre9, active compounds read low) of 0.984, a normalized growth (locus YGR229C, strain SMI1, active compounds read low) of 0.999 and a normalized growth (locus YGR252W, strain gcn5, active compounds read low) of 0.933. The normalized growth (locus YHR013C, strain ard1, active compounds read low) was 0.928, the normalized growth (locus YHR027C, strain rpn1, active compounds read low) was 0.971 and the normalized growth (locus YHR030C, strain SLT2, active compounds read low) was 1.01 and 0.896. For the same compound, the normalized growth (locus YHR079C, strain IRE1 (second series), active compounds read low) was 1, the normalized growth (locus YHR079C, strain IRE1, active compounds read low) was 0.881 and the normalized growth (locus YHR094C, strain hxt1, active compounds read low) was 0.986. The normalized growth (locus YHR129C, strain ARP1, active compounds read low) was 1.01, the normalized growth (locus YHR142W, strain chs7, active compounds read low) was 0.965 and the normalized growth (locus YHR200W, strain rpn10, active compounds read low) was 0.982. The normalized growth (locus YIL066C, strain RNR3, active compounds read low) was 1.01, the normalized growth (locus YIL073C, strain SPO22, active compounds read low) was 1.03 and the normalized growth (locus YIL125W, strain kgd1, active compounds read low) was 0.93 (active). The normalized growth (locus YIR030C, strain dcg1, active compounds read low) was 0.995, the normalized growth (locus YJL092W, strain hpr5, active compounds read low) was 0.959 and the normalized growth (locus YJL095W, strain BCK1 (second series), active compounds read low) was 0.987. The normalized growth (locus YJL095W, strain BCK1, active compounds read low) was 1.04 and 0.918, the normalized growth (locus YJL115W, strain asf1, active compounds read low) was 0.96 and the normalized growth (locus YJL129C, strain trk1, active compounds read low) was 0.9. For the same compound, the normalized growth (locus YJL134W, strain LCB3, active compounds read low) was 1, the normalized growth (locus YJL154C, strain vps35, active compounds read low) was 0.976 and the normalized growth (locus YJL164C, strain tpk1, active compounds read low) was 0.967. The normalized growth (locus YJL166W, strain qcr8, active compounds read low) was 0.97, the normalized growth (locus YJL168C, strain set2, active compounds read low) was 0.991 and the normalized growth (locus YJL187C, strain SWE1 (second series), active compounds read low) was 1.02. For the same compound, the normalized growth (locus YJL187C, strain SWE1, active compounds read low) was 0.972, the normalized growth (locus YJR043C, strain POL32, active compounds read low) was 0.981 and the normalized growth (locus YJR066W, strain TOR1, active compounds read low) was 0.845.
